Holding throughout (test): log2 fold change, soluble protein after heating vs DMSO (PISA); higher = thermal stabilisation; K562 lysate, 10 uM; active = over 0.2 and 3.5 SD of the protein, either way, in both replicates (recomputed)
Compound in one assay: Cc1cn(-c2cc(NC(=O)c3ccc(C)c(Nc4nccc(-c5cccnc5)n4)c3)cc(C(F)(F)F)c2)cn1 [nilotinib]
Summed up:
(§1)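 Pellets of K562 cells were dounce-homogenised in PBS pH 7.4 with 1 mM MgCl2, and the crude extract was held at 1 mg/mL protein for a 30 min treatment with 10 μM compound. Aliquots were heated for 3 min over 48°C-58°C and pooled before NP-40 was added to 0.5% at 4°C. The supernatant from 21,000xg for 90 min was quantified by TMTpro 16plex LC-MS/MS with channel sums equalised. Values are reported from duplicates as log-two fold change in thermal stability relative to solvent controls.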

Compound in assay [1]: Cc1nc(Nc2n[nH]c3c2CN(C(=O)N[C@H](CN(C)C)c2ccccc2)C3(C)C)c2sccc2n1
An outline of the steps: as §1

Compound in a further assay: Cc1nc(Nc2ncc(C(=O)Nc3c(C)cccc3Cl)s2)cc(N2CCN(CCO)CC2)n1 [dasatinib]
An outline of the steps:
as §1

Compound in assay [2]: Cc1ncc(-c2ccnc(Nc3ccc(S(C)(=O)=O)cc3)n2)n1C(C)C
Summed up:
as §1

Compound in assay [3]: Cn1cc(-c2ccc3c(c2)CCN3C(=O)Cc2cccc(C(F)(F)F)c2)c2c(N)ncnc21
An outline of the steps:
as §1

Compound in a further assay: Cn1cc(CNCC2CCN(c3ncc(C(=O)NO)cn3)CC2)c2ccccc21 [quisinostat]
An outline of the steps: as §1

Compound in another assay: Cn1cncc1[C@@](N)(c1ccc(Cl)cc1)c1ccc2c(c1)c(-c1cccc(Cl)c1)cc(=O)n2C [tipifarnib]
An outline of the steps: as §1

Compound in assay [4]: NC(=O)Nc1cc(-c2cccc(F)c2)sc1C(=O)N[C@H]1CCCNC1
An outline of the steps: as §1

Compound in assay [5]: NC(=O)c1cnc(N[C@@H]2CCCC[C@@H]2N)nc1Nc1cccc(-n2nccn2)c1
An outline of the steps: as §1

Compound in assay [6]: NC1(c2ccc(-c3nc4ccn5c(=O)[nH]nc5c4cc3-c3ccccc3)cc2)CCC1
Summed up: as §1

Targets with a hit are over-represented here; the source holds about 8,800 in all. About 0.5% of all pairs of compound and target were hits. Unmarked numbers belong to inactive results.

Sequence of UniProt O15530 (O15530 whole entry, looked up): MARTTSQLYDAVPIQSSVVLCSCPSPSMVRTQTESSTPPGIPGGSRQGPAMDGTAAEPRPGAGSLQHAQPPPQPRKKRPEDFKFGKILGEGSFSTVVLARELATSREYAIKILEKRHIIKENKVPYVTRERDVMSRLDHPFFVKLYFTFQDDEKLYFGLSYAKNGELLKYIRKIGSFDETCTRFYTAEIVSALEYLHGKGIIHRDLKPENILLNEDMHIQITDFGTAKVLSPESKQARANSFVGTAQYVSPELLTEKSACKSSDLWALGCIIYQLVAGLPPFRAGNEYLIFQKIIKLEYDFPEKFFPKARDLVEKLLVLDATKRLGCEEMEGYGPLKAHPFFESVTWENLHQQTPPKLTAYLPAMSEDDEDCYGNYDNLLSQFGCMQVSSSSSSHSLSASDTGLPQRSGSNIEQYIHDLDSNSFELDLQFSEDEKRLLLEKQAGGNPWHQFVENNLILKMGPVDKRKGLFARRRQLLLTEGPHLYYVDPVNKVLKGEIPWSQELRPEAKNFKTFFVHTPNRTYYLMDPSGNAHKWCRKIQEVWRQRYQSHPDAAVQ
Sequence of UniProt P35236 (P35236 whole entry, looked up): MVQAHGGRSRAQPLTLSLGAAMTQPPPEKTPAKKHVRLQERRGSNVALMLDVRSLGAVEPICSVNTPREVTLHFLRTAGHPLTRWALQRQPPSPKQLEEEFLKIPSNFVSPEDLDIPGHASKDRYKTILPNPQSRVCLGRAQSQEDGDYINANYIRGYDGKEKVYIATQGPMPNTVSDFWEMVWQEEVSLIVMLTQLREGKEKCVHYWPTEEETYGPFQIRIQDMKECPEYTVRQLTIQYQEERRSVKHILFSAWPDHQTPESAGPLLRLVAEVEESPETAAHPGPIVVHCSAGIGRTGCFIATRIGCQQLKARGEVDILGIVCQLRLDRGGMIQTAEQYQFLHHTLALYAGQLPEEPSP
Sequence of UniProt P28328 (P28328 whole entry, looked up): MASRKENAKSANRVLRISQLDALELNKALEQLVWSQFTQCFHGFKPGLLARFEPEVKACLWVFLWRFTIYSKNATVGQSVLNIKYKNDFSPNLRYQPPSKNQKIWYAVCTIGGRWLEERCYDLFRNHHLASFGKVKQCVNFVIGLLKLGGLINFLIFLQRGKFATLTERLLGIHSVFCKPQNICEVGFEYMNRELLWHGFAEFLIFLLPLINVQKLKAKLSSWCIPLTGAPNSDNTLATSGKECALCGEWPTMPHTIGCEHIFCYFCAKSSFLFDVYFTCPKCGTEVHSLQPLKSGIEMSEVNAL
Sequence of UniProt Q6P996 (Q6P996 whole entry, looked up): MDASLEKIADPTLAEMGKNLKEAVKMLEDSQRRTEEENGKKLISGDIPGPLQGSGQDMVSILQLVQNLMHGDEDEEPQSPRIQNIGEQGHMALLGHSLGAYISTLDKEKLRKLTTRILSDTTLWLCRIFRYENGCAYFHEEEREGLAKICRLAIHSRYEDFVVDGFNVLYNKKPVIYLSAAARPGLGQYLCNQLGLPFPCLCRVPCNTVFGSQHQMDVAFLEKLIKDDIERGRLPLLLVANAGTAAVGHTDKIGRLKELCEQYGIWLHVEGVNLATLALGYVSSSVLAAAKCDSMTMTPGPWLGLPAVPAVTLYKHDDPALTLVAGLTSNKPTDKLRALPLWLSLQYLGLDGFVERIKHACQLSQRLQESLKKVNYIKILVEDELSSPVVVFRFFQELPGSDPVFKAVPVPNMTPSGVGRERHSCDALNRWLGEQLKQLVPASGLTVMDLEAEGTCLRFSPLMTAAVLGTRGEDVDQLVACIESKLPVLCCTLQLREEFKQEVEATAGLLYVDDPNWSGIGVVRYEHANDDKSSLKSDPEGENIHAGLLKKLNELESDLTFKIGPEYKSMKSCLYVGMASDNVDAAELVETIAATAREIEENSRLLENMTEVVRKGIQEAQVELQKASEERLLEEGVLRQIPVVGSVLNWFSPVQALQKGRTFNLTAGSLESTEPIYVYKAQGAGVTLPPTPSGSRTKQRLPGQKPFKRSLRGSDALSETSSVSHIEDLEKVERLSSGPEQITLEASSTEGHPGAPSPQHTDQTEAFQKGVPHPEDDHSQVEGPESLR
Sequence of UniProt P57721 (P57721 whole entry, looked up): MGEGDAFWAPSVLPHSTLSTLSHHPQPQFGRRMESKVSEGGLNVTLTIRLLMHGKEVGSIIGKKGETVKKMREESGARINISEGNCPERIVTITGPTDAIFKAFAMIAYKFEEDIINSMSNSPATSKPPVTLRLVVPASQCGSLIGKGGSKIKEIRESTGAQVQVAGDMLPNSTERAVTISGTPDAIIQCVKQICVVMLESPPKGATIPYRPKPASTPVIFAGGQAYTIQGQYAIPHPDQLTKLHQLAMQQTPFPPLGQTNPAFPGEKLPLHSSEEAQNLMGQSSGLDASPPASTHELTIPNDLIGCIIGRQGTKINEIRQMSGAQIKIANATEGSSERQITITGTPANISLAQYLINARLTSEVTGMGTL
Sequence of UniProt Q15366 (Q15366 whole entry, looked up): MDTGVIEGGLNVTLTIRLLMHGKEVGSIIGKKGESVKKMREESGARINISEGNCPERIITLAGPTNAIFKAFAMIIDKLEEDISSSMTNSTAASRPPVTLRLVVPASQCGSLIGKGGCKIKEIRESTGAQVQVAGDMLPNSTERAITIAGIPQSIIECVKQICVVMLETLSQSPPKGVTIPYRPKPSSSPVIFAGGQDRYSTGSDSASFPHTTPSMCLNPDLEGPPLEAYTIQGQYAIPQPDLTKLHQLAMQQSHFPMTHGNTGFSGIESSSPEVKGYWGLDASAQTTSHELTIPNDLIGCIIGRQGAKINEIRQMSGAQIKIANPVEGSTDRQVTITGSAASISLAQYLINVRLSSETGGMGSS
Sequence of UniProt P48426 (P48426 whole entry, looked up): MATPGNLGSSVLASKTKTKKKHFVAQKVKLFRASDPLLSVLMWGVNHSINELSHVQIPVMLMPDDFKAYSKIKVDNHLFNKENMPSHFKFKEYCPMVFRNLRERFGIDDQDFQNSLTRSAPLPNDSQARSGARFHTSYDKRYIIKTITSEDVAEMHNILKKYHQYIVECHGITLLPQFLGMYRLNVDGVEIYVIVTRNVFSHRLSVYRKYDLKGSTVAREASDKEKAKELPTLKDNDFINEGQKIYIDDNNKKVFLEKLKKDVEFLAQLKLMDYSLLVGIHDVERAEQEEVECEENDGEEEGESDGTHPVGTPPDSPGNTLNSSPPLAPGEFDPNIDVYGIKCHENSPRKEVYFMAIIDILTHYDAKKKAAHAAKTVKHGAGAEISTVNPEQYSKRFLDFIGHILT
Sequence of UniProt Q9UBV8 (Q9UBV8 whole entry, looked up): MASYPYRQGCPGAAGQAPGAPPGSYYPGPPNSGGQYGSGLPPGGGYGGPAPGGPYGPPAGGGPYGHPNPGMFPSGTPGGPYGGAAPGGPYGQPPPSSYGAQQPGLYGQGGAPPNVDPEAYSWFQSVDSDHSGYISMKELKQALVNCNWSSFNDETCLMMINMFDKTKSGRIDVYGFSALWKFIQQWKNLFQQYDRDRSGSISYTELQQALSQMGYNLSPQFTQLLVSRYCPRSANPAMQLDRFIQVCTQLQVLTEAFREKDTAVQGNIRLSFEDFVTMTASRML
Sequence of UniProt Q9BSG0 (Q9BSG0 whole entry, looked up): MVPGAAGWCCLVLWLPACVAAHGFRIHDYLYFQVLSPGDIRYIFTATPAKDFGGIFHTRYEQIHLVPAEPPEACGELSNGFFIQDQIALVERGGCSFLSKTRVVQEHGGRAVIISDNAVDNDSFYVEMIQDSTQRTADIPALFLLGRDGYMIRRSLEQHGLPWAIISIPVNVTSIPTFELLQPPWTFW
Sequence of UniProt Q9BZE2 (Q9BZE2 whole entry, looked up): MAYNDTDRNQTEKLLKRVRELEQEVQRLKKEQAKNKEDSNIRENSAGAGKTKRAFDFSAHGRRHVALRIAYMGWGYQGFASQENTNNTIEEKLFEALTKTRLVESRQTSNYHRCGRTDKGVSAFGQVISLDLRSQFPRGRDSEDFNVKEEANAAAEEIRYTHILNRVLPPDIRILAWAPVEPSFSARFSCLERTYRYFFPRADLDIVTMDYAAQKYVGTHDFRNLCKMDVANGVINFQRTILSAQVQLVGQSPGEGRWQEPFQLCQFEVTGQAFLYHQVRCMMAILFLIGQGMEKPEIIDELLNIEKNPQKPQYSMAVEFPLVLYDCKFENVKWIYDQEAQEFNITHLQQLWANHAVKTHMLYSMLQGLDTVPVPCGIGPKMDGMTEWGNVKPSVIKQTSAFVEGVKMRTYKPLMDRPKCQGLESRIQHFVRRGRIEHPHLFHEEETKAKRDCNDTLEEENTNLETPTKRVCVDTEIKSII
Sequence of UniProt Q9NR22 (Q9NR22 whole entry, looked up): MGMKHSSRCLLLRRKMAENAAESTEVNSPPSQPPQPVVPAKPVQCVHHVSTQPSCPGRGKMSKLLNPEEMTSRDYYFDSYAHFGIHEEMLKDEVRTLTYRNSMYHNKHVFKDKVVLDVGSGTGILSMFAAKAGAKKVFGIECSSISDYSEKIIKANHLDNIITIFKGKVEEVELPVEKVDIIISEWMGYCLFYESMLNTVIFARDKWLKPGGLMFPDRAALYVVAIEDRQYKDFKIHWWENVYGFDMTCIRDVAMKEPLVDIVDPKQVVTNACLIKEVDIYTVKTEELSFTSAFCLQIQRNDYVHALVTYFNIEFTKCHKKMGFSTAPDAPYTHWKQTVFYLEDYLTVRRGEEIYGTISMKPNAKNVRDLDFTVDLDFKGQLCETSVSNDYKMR
Sequence of UniProt O75569 (O75569 whole entry, looked up): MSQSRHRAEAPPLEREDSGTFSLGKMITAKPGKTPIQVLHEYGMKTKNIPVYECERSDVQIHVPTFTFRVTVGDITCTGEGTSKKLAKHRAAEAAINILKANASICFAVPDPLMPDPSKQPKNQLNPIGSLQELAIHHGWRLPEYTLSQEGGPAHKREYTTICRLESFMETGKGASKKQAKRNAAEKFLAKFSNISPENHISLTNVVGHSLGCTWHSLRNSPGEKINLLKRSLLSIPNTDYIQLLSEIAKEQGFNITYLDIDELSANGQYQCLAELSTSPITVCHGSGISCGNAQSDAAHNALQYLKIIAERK

In the case of PIK3C3 (UniProt Q8NEB9), the log2 fold change with nilotinib was -0.001; in assay [1], -0.011; with dasatinib, -0.05; in assay [2] it was 0.062; in assay [3], -0.025; with quisinostat it was -0.022. The log2 fold change with tipifarnib was -0.054; in [4], 0.027; in assay [5], 0.04; in assay [6], -0.008.
As for PCBP3 (UniProt P57721), the log2 fold change with nilotinib is 0.015; in assay [1], -0.022; with dasatinib, -0.005; in [2], 0.018; in assay [3] it was -0.025; with quisinostat, -0.004. Further, the log2 fold change with tipifarnib was 0; in assay [4] it was -0.023; in [5] it was -0.014; in assay [6], 0.012.
PUS3 (UniProt Q9BZE2): the log2 fold change in the assay with nilotinib was -0.019; in [1], 0.045; with dasatinib it was -0.063; in assay [2], -0.042; in assay [3], 0.145; with quisinostat, 0.078. The log2 fold change in the assay with tipifarnib was -0.007; in [4] it was -0.003; in assay [5], 0.023; in assay [6], 0.075.
On to PTPN7 isoform 3 (UniProt P35236), for which the log2 fold change with nilotinib is -0.03; in assay [1] it was 0.017; with dasatinib it was -0.088; in assay [2], -0.021; in assay [3], 0.064; with quisinostat, 0.008. Moreover, the log2 fold change was 0.054 with tipifarnib, -0.006 in assay [4], -0.015 in assay [5] and -0.043 in assay [6].
Turning to PDPK1 (UniProt O15530), the log2 fold change in the assay with nilotinib is -0.093; in assay [1] it was 0.314; with dasatinib, -0.014; in assay [2], -0.093; in assay [3], 0; in the assay with quisinostat, -0.094. Further, the log2 fold change with tipifarnib was -0.011; in [4], 0.619 (active); in assay [5] it was 0.019; in [6], -0.059.
With PDXDC1 (UniProt Q6P996), the log2 fold change in the assay with nilotinib is 0.058; in assay [1] it was 0.064; in the assay with dasatinib, -0.098; in assay [2], -0.024; in assay [3], 0.022; with quisinostat it was -0.035. Besides, the log2 fold change with tipifarnib was -0.074; in assay [4], 0.019; in assay [5], 0.042; in [6], 0.012.
PCBP2 isoform 8 (UniProt Q15366): the log2 fold change in the assay with nilotinib was 0.059; in [1], 0.069; with dasatinib, -0.057; in [2] it was 0.04; in [3] it was 0.003; with quisinostat it was 0.133. Besides, the log2 fold change with tipifarnib was 0.015; in assay [4], 0.055; in [5], -0.091; in [6] it was -0.049.
Turning to PEX2 (UniProt P28328), the log2 fold change in the assay with nilotinib was 0.059; in assay [1], -0.158; in the assay with dasatinib, -0.078; in assay [2], -0.041; in assay [3] it was 0.039; in the assay with quisinostat, 0.054. Moreover, the log2 fold change is 0.048 with tipifarnib, 0.143 in assay [4], 0.116 in [5] and -0.106 in assay [6].
As for PEF1 (UniProt Q9UBV8), the log2 fold change with nilotinib was 0.026; in assay [1] it was 0.013; in the assay with dasatinib, 0.012; in [2], -0.015; in assay [3], -0.004; with quisinostat, 0.08. The log2 fold change with tipifarnib is 0.028; in assay [4] it was -0.018; in assay [5], 0.005; in assay [6], 0.011.
Turning to PIP4K2A (UniProt P48426), the log2 fold change was 0.041 with nilotinib; -0.006 in assay [1]; 0.068 in the assay with dasatinib; 0.141 in assay [2]; 0.046 in [3]; -0.001 in the assay with quisinostat. Also, the log2 fold change is -0.062 with tipifarnib, 0.039 in [4], -0.012 in assay [5] and -0.056 in assay [6].
For PCBP2 isoform 3 (UniProt Q15366), the log2 fold change in the assay with nilotinib was 0.019; in assay [1] it was -0.012; with dasatinib it was -0.019; in assay [2], 0.015; in assay [3], 0.039; with quisinostat, 0.044. Further, the log2 fold change with tipifarnib is 0.005; in assay [4], 0; in assay [5], 0.005; in assay [6], 0.072.
For the target PRKRA (UniProt O75569), the log2 fold change with nilotinib was 0; in assay [1] it was -0.001; in the assay with dasatinib, -0.01; in [2] it was 0.034; in assay [3], 0.029; in the assay with quisinostat, -0.058. In addition, the log2 fold change in the assay with tipifarnib is 0.016; in assay [4], 0.036; in [5], 0.012; in assay [6], -0.043.
Consider PRKCSH (UniProt K7ELL7), for which the log2 fold change is -0.013 in the assay with nilotinib; -0.163 in [1]; 0.014 with dasatinib; 0.125 in assay [2]; -0.015 in [3]; 0.04 with quisinostat. The log2 fold change with tipifarnib was 0.024; in [4], 0.024; in assay [5], -0.032; in assay [6] it was -0.031.
Turning to PRMT8 (UniProt Q9NR22), the log2 fold change with nilotinib was 0.007; in assay [1] it was -0.021; in the assay with dasatinib it was -0.039; in assay [2], -0.01; in assay [3], -0.023; in the assay with quisinostat it was -0.057. In addition, the log2 fold change in the assay with tipifarnib was 0.036; in [4], 0.034; in [5] it was -0.023; in [6] it was -0.056.
As to PRADC1 (UniProt Q9BSG0), the log2 fold change in the assay with nilotinib was 0.1; in assay [1], -0.1; in the assay with dasatinib it was 0.019; in assay [2], -0.047; in assay [3] it was 0.053; with quisinostat, -0.007. The log2 fold change with tipifarnib was 0.296; in assay [4] it was -0.031; in [5], -0.016; in [6], 0.013.

(Values after the supplement of paper PMC10849652.)
